Assay outcomes deposited in PubChem by Fisher Drug Discovery Resource Center.
An excerpt weighted towards active compounds, which were near 0.28% of everything screened.
mcGAS inh: mouse cGAS inhibition by luminescence; inhibition, % at 12.5 µM; 0.15% of 160,000 active; Q8C6L5; recombinant cGAS, Kinase-Glo ATP depletion luminescence
Target sequence (Q8C6L5 whole entry, looked up): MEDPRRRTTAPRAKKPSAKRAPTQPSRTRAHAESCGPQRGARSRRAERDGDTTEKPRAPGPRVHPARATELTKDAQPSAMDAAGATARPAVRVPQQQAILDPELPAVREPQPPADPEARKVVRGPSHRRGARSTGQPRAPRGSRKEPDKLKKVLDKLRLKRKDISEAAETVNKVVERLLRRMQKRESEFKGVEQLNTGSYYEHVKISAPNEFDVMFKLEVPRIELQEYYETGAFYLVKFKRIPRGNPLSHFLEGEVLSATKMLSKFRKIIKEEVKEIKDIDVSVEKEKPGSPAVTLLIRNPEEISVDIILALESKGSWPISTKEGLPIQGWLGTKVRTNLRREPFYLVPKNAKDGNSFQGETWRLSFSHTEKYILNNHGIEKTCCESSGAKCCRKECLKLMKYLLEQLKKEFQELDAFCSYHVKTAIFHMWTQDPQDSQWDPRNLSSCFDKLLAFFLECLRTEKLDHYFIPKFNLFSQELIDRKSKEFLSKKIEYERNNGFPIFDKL
hcGAS inh: blocks human cGAS activity; Q8N884; recombinant h-cGAS, ATP depletion, Kinase-Glo luminescence; inhibition, % at 12.5 µM; 0.081% of 290,000 active
NPYLR7 agonist: mosquito NPYLR7 agonism | HEK293T NPYLR7/Galpha15, GCaMP6s calcium fluorescence | 0.15% of 270,000 active | AID 1259423 | activation, % at 10 µM; in the data active means activation above about 40%
Numbers stand for hits; - = inactive; . = not tested or not shown; + = active, no number. Unless noted, no stated cut-off is given here; in the data, active means inhibition above about 40%; inactive means the rest.

SMILES	mcGAS inh	hcGAS inh	NPYLR7 agonist
O=C1CCc2cc(-c3cccc4cccnc34)ccc21	-	-	-
O=C(O)C1=CC(=C(c2ccc(O)c(C(=O)O)c2)c2ccc(O)c(C(=O)O)c2)C=CC1=O	106	80	-
CCN1CCc2c(sc(NC(=O)c3ccc(C(C)=O)cc3)c2-c2nc3ccccc3s2)C1	-	-	-
COc1cc(C=NNC(=O)c2ccccc2O)cc(Br)c1O	.	-	-
O=C(O)CN1C(=O)/C(=C2\SC(=S)NC2=O)c2ccccc21	102.6	-	-
CCN1CCN(C2=CC3=CC(=C(C#N)C#N)CCC3CC2)CC1 (stereo unspecified)	-	-	+
O=C(CNCc1ccccc1)N1CC(=O)N(c2cccc(Cl)c2)C1	-	-	45.8
CC(C)C(=O)Nc1sc2c(c1-c1nc3ccccc3s1)CCN(C)C2	-	-	49
COCc1c(Br)c(C)nc(OCC(=O)N/N=C\c2cc(I)c(O)c([N+](=O)[O-])c2)c1C#N	83	-	-
CCOc1cccc2cc(-c3csc(Nc4ccc(Cl)cc4Cl)n3)c(=O)oc12	.	-	-
CC(=O)N1CCN(c2ccnc3c2c(=O)n(CC(=O)N(C(C)C)C(C)C)c(=O)n3C)CC1	-	-	-
Cc1cc(O)c(C=O)c(O)c1C(=O)O	.	55.7	-
Cc1noc(C(C)NC(=O)c2cccnc2SC/C=C/c2ccccc2)n1 (stereo unspecified)	-	-	-
C=CC(=O)N1CCN(c2nc3ccccc3nc2C(=O)OCC)CC1	-	-	-
NC(=S)N/N=c1\oc2cc(O)ccc2cc1-c1nc2ccccc2[nH]1	.	-	67
CCN(CC)CC(=O)N1N=C(c2ccc(Cl)cc2)CC1c1ccco1 (stereo unspecified)	-	-	-
CCN1C(=O)/C(=C2\SC(=S)NC2=O)c2ccccc21	-	-	-
O=[N+]([O-])c1ccc2nc(C(F)(F)F)[nH]c2c1	.	41.4	-
O=C(O)CN1C(=O)/C(=C/c2cc(Br)c(O)c(Br)c2)SC1=S	-	-	251
N#CC(C#N)=C1C=C2C=C(N3CCCC3)CCC2CC1 (stereo unspecified)	-	-	90
COc1ccc(C(=O)C2CCN(C(=O)Nc3ccccc3F)CC2)cc1	-	-	-
CCn1nccc1C(=O)N1CCC2(CC1)CC(N1CCN(CC(C)C)CC1)CCO2 (stereo unspecified)	-	-	.
CC(=O)c1c(C)[nH]c(C(=O)Nc2nc(C)cs2)c1C	.	-	-
Cc1nc(C)c(CC(=O)O)c(=O)[nH]1	.	-	-
COc1cccc(OC)c1C(=O)Nc1c(C)nc2c(C)cccn2c1=O	.	-	-
SMILES	mcGAS inh	hcGAS inh	NPYLR7 agonist
Clc1cc2c(c(CSc3nnc(-c4ccccc4)o3)c1)OCOC2	-	-	-
COC(=O)C1CCN(C(=O)Cn2cc(C(F)(F)F)cc(Cl)c2=O)CC1	.	-	-
Cc1ccccc1CN1CCC(NS(=O)(=O)c2cc(F)ccc2C)CC1	-	-	-
COCc1cc(C)nc(OCC(=O)N/N=C\c2cc(I)c(O)c(I)c2)c1C#N	58	-	-
N#CC(C#N)=C1C=C2C=C(N3CCc4ccccc4C3)CCC2CC1 (stereo unspecified)	.	-	87.1
Cc1cc(=O)n2[nH]cc(-c3ccc(F)cc3)c2n1	.	-	-
Cc1cccc(NC(=O)c2n[nH]c(C(C)C)c2Br)n1	.	-	-
O=C(O)CN1C(=O)/C(=C\c2cc([N+](=O)[O-])cc(Br)c2O)SC1=S	67	51	81
CSc1nnc2c(n1)OC(c1ccc(OC(=O)c3ccc(Br)cc3)cc1)Nc1ccccc1-2 (stereo unspecified)	-	-	45.6
Cc1nc(-c2cc(NCc3ccccn3)nc3[nH]ccc23)cc(C(C)C)n1	.	-	-
N#CC=CN1CCc2ccccc2C1	.	-	-
Cc1csc(-c2cc3ccc(O)c(CN4CCN(CCO)CC4)c3oc2=O)n1	.	-	69
CC(C)C(CNC(=O)c1ccc2c(c1)COC2)Nc1ccccc1 (stereo unspecified)	.	-	-
CNc1cc(-c2ccc(CN)cn2)c2cc[nH]c2n1	-	-	-
C=CCN1C(=O)c2cccc3c(Cl)ccc(c23)C1=O	-	-	-
N#Cc1cccc(C(=O)N2CCN(C(c3ccccc3)c3ccccc3)CC2)c1	-	-	-
CCOc1ccc(N(CC(=O)NCC2CCCO2)S(C)(=O)=O)cc1 (stereo unspecified)	.	-	-
CCn1c(O)c(C=Nc2c(C)nn(C)c2C)c(=O)n(CC)c1=S	-	-	-
NC(=O)c1c(SCc2ccccc2)sc2c(O)cc(=O)[nH]c12	-	-	-
COC(=O)[C@H](Cc1c[nH]c2ccccc12)n1cc2ncccc2c1O	-	-	-
CCOC(=O)C(C#N)=CNc1cnccn1	-	-	-
CSc1cccc(NC(=O)c2csc(C)n2)c1	.	-	-
CC(C)NC(=O)C(C#N)=Cc1ccc(Cl)cc1Cl	-	-	-
COCC(=O)N1CCCC(C(=O)NC2CCCC[C@H]2NC(=O)c2ccccc2)C1 (stereo partly specified)	-	-	.
CCN1CC=C2C(C#N)C(=N)C(C#N)(C#N)C(c3cccs3)C2C1 (stereo unspecified)	-	-	49.9
SMILES	mcGAS inh	hcGAS inh	NPYLR7 agonist
COc1ccc2[nH]c(CNC(=O)C(=O)c3ccco3)cc2c1	.	-	-
CCOc1cc(Br)cc(/C=C2/NC(=S)NC2=O)c1O	-	-	-
CCc1cnc2c(c1OC)c(=O)n(CC(=O)N1CCOCC1)c(=O)n2C	-	-	-
CC1(C(=O)NC2CCCCCC2)CCN1C(=O)CCc1ccccc1 (stereo unspecified)	-	-	-
COc1ccc(F)cc1C(=O)N(CCCO)Cc1ccc(C)s1	.	-	-
CCC(CC)NC(=O)CN1c2cccc3cccc(c23)S1(=O)=O	.	-	-
COc1cccc(-c2nc3ccc(Cl)cn3c2NCc2ccccc2)c1	-	-	-
O=C(Nc1c2c(nn1-c1ccccc1)CCC2)c1cscn1	-	-	-
CCC(C)C(NC(=O)Cc1c(C)nn(C)c1C)c1nc2ccccc2[nH]1 (stereo unspecified)	-	-	-
CN(Cc1cc(-c2ccccc2)on1)C(=O)C1CC2(CCNCC2)CN1 (stereo unspecified)	-	-	-
COc1cc(C(=O)O)c(N)cc1OC(F)F	.	-	-
Cc1c(Cl)cn2c(=O)cc(CNc3ccc(I)cc3)nc2c1Cl	.	-	-
c1ccc(-c2nccn2CCN2CCCCC2)c(Cn2cccn2)c1	-	-	-
CCN1CCc2c(sc(NC(=O)CS(=O)(=O)c3ccccc3)c2-c2nc3ccccc3s2)C1	-	-	-
Cc1cc(Nc2ccc3c(n2)C(=O)N([C@H](C)C(=O)NCC2CCCCC2)C3)n(C)n1	.	-	-
COc1ccc(-n2ccnc2-c2nc(-c3cccs3)oc2C)cn1	.	-	57
O=C(O)c1cc(C2=CCCCC2)cc(S(=O)(=O)NCc2ccccn2)c1	-	-	-
CCn1c(O)c(C=Nc2c(C#N)c(C)c(C)n2C2CCCCC2)c(=O)n(CC)c1=S	-	-	69.0
